The record followed here is PubChem BioAssay (Tox21).

Several values for one entry are separate records, joined by “and”; a condition that tells them apart may be missing. Equal values may be shown once. Results filed as inconclusive are left out. More than one record can exist for a structure, and the calls need not agree. Activity calls are given as the source filed them. Unless noted, calls follow the shape of the dose curve; as a rule, active = well fitted curve in the direction sought with a large enough effect in the repeat runs; inconclusive = weak or mixed curves; inactive = no such curve, though single readings can be large; an effect the other way counts as inactive or inconclusive.

A short description of assay [1]: qHTS assay to identify aromatase inhibitors - cell viability counter screen (AID 743084).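 Also: cells stimulated with testosterone during compound exposure; nearly all actives have a fitted effect of over 55% in size.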 Also: potency is read from the fitted curve at half-maximal effect.
In assay [2] the target is Aryl hydrocarbon receptor (Homo sapiens) (UniProt P35869). Put plainly: qHTS assay to identify small molecule that activate the aryl hydrocarbon receptor (AhR) signaling pathway (AID 743085). Also: nearly all actives have a fitted effect of over 15% in size. Also: potency is read from the fitted curve at half-maximal effect.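 As to activation: HG2L7.5c1 human HepG2 liver cells with stably integrated DRE-driven firefly reporter; series mostly up to about 70 µM.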 The essentials:
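HepG2 cells (HG2L7.5c1) stably carrying a firefly luciferase reporter driven by 20 dioxin responsive elements were exposed to compound for 24 h at 37C after a 5 h settling period; luminescence rise (ONE-Glo) indicated activation.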

Assay [3] addresses Peroxisome proliferator-activated receptor gamma (Homo sapiens) (UniProt P37231). The assay can be described thus: qHTS assay to identify small molecule agonists of the peroxisome proliferator-activated receptor gamma (PPARg) signaling pathway (AID 743094; active = well fitted activation curve with a large enough effect in the signal ratio in the repeat runs, not every such curve was filed as active; the % refers to the signal ratio). The method in brief: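 Agonist activity was taken from a beta-lactamase reporter (FRET substrate, 1 h at room temperature) in HEK293H cells carrying a PPARg UAS-bla construct. Compounds in DMSO were incubated 17 h at 37C after a 5 h cell pre-incubation.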

Assay [4] can be described thus: qHTS assay for small molecule agonists of the antioxidant response element (ARE) signaling pathway - cell viability counter screen (AID 743203; calls by dose curve; also: nearly all actives have a fitted effect of over 55% in size). The method in brief: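 Viability counter screen: CellTiter-Glo luminescence, read after 30 min at room temperature, in ARE-bla HepG2 wells. Compound exposure lasted 16 h at 37C/5% CO2, following a 5 h pre-incubation of the cells after plating.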

The nature of assay [5]: qHTS assay for small molecule activators of the heat shock response signaling pathway - cell viability counter screen (AID 743209). Also: nearly all actives have a fitted effect of over 50% in size. The method in brief:
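Cytotoxicity counter screen run in the same wells as the heat-shock bla reporter assay: HeLa HSE-bla cells, 5 h compound exposure at 37 C, viability read by CellTiter-Glo luminescence.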

Assay [6] can be described thus: qHTS assay for small molecule activators of the heat shock response signaling pathway (AID 743210; active = well fitted activation curve with a large enough effect in the signal ratio in the repeat runs, with a control signal flat, not every such curve was filed as active; the % refers to the signal ratio; also: series mostly up to about 63 µM). The method in brief: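 Heat shock element–beta-lactamase HeLa reporter cells; qHTS with compounds for 5 h at 37 C; detection by FRET substrate fluorescence after 2.5 h at RT.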
Assay [7] in a line: qHTS assay to identify small molecule that activate the aryl hydrocarbon receptor (AhR) signaling pathway - cell viability counter screen (AID 743086).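 Also: HepG2 liver cells carrying the AhR DRE luciferase reporter; series mostly up to about 70 µM; nearly all actives have a fitted effect of over 45% in size.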 The essentials:
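HepG2-AhR-luc (HG2L7.5c1) cells, 4000/well, were preincubated 5 h at 37C, exposed to compound in qHTS format for 24 hr at 37C, then given CellTiter-Fluor for 30 min; viability was read as fluorescence in the reporter wells.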

Assay [8] addresses Peroxisome proliferator-activated receptor gamma (Homo sapiens) (UniProt P37231). Put plainly: qHTS assay to identify small molecule antagonists of the peroxisome proliferator-activated receptor gamma (PPARg) signaling pathway (AID 743191; calls by dose curve; also: nearly all actives have a fitted effect of over 30% in size; also: potency is read from the fitted curve at half-maximal effect). The essentials:
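GeneBLAzer PPARg UAS-bla HEK293H cells carrying a UAS-driven beta-lactamase reporter were plated at 3000 cells/well, preincubated 5 h at 37C, then given compound for 17 h at 37C; LiveBLAzer B/G FRET substrate was read after 1 h at room temperature.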

Assay [9] in a line: qHTS assay to identify small molecule antagonists of the peroxisome proliferator-activated receptor gamma (PPARg) signaling pathway - cell viability counter screen (AID 743194). Also: nearly all actives have a fitted effect of over 55% in size. The essentials:
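PPARg-UAS-bla HEK293H cells were plated, rested 5 h at 37 C, then treated with compounds plus rosiglitazone (50 nM final) for 17 h at 37 C; viability was then read by CellTiter-Glo luminescence after 30 min at room temperature.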

Assay [10] in a line: qHTS assay for small molecule agonists of the antioxidant response element (ARE) signaling pathway (AID 743202; active = well fitted activation curve with a large enough effect in the signal ratio in the repeat runs, not every such curve was filed as active; the % refers to the signal ratio; also: potency is read from the fitted curve at half-maximal effect). The method in brief:
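Following a 16 h, 37 C exposure of reporter HepG2 cells (ARE-driven beta-lactamase, 2,000 cells/well) to compounds, FRET substrate was applied for 2 h at room temperature and fluorescence intensity recorded.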

Sequence of Aryl hydrocarbon receptor (Homo sapiens) (P35869 whole entry, looked up): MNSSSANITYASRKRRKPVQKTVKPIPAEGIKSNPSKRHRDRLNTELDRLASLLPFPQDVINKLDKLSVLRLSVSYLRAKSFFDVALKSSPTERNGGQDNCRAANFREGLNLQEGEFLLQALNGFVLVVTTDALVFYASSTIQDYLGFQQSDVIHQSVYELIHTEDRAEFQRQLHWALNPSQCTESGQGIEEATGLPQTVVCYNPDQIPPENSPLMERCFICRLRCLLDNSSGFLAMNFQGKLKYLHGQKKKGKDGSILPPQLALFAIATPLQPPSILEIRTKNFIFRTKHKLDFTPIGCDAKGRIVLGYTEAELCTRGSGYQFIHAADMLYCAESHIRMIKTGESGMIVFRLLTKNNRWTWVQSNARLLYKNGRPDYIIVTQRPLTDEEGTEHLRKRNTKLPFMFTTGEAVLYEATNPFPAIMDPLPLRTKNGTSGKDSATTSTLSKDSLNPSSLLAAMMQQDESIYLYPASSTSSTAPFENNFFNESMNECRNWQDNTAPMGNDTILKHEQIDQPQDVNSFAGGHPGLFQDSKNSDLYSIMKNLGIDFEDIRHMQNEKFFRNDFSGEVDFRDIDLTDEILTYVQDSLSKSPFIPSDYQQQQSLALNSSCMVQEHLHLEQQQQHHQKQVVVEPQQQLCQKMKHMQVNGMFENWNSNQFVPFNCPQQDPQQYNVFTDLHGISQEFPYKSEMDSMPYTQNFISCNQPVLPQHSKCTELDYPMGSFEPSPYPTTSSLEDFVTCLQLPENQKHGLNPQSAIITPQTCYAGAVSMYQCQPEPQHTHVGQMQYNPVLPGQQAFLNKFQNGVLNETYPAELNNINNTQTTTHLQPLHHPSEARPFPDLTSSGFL
Sequence of Peroxisome proliferator-activated receptor gamma (Homo sapiens) (P37231 whole entry, looked up): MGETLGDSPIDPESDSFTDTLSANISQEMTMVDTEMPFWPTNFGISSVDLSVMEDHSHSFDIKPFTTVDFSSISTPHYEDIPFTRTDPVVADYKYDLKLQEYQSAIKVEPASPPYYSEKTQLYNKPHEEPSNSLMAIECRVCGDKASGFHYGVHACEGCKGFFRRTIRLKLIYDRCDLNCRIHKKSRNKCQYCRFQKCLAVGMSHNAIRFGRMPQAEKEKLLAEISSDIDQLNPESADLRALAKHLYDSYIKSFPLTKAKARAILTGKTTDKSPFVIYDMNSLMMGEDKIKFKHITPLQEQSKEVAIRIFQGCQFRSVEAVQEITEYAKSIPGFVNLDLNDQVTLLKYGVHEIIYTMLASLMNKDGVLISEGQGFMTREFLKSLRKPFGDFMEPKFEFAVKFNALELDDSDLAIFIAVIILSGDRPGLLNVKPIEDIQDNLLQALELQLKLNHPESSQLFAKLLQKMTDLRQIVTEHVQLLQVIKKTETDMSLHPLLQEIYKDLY

With `C[C@]12CC[C@H](O)CC1=CC[C@@H]1[C@@H]2CC[C@]2(C)C(=O)CC[C@@H]12`, the Potency result in assay [1], in [2], in assay [4], in assay [5] and in assay [6] was “inactive” throughout. Further, in assay [3], the outcome was inactive.
Regarding `Nc1ccc([As](=O)(O)O)cc1`, the Potency entry in assay [1], in [8], in assay [10], in [4], in assay [5] and in [6] was “inactive” throughout. In addition, the call in assay [7], in assay [3] and in assay [9] was inactive.
On to `C=C(C)C(=O)OCC(CC)CCCC` (centres undefined), for which the Potency entry in assay [1], in assay [2], in assay [8], in assay [10], in assay [4] and in assay [5] was “inactive” in each case. Further, the Potency entry in assay [6] was “inactive”. Moreover, the molecule was classed as inactive in [3].
Regarding `OCCCCO`, the Potency result in assay [1], in [2], in [10], in assay [4], in assay [5] and in assay [6] was “inactive” in each case.
Consider `C=CC(=O)OCC(CC)CCCC` (centres undefined), for which the Potency entry in assay [1], in assay [2], in assay [10], in assay [4], in [5] and in assay [6] was “inactive” in each case. In assay [9], the molecule was called inactive.
On to `C=CCN=C=S`, for which the Potency entry in assay [1], in assay [2], in assay [8], in [10], in assay [4] and in assay [5] was “inactive” each time. Besides, the Potency entry in assay [6] is “inactive”. Besides, the call in [3] was inactive.
As to `Nc1cccc(Cl)c1`, the Potency result in [1], in assay [8], in [10], in [4] and in assay [5] was “inactive” each time. Also, the outcome in assay [3] and in assay [9] was inactive.
On to `Oc1c(Br)cc(Br)cc1Br`, for which the Potency entry in assay [1], in assay [2], in assay [4], in assay [5] and in [6] was “inactive” each time. For the same molecule, in [3], the outcome was inactive. In addition, the Potency is 43.7 µM (active) in assay [8] and 15.4 µM (active) in [10].
For `Nc1cc(Cl)cc(Cl)c1`, the Potency entry in assay [1], in assay [2], in [10], in [4], in assay [5] and in [6] was “inactive” each time. Moreover, the outcome in assay [3] and in assay [9] was inactive.
Consider `COS(=O)(=O)OC`, for which the Potency entry in assay [1], in assay [2], in [8], in assay [10], in [4] and in assay [5] was “inactive” throughout. The Potency result in assay [6] was “inactive”. Also, the result in [3] was inactive.
Consider `Nc1ccc(N)cc1`, for which the Potency entry in assay [1] is “inactive and 54.7 µM (active) and 43.3 µM (active)”; in assay [10], 8.67 µM (active) and 10.6 µM (active). Further, the molecule was called inactive in [7], in assay [3] and in assay [9]. Besides, the Potency entry in assay [8], in assay [4] and in [5] was “inactive” throughout.
Turning to `O=C(O)C1C(C(=O)O)C2(Cl)C(Cl)=C(Cl)C1(Cl)C2(Cl)Cl` (centres undefined), the Potency result in assay [1], in assay [2], in assay [10], in [4], in [5] and in assay [6] was “inactive” each time.
As to `Cc1cccc(N)c1C`, the Potency result in [1], in assay [8], in assay [10], in [4], in [5] and in [6] was “inactive” throughout. Further, the Potency entry in [2] was “inactive and 48.6 µM (active)”. Also, the call in assay [3] was inactive.
Turning to `CC(C)(C)C(=O)CCl`, the Potency result in [1], in assay [8], in assay [10], in assay [4], in assay [5] and in [6] was “inactive” in each case. For the same molecule, the molecule was called inactive in [7], in assay [3] and in assay [9].
As to `CCCCCCCCCCCCCCCCCC(=O)O`, the Potency entry in assay [1], in assay [10], in assay [4] and in assay [5] was “inactive” in each case. Also, the molecule was called inactive in [7] and in assay [9].
In the case of `O=C(O)Cc1ccccc1`, the Potency entry in assay [1], in assay [2], in assay [8], in assay [10], in assay [4] and in assay [5] was “inactive” throughout. For the same molecule, the Potency entry in assay [6] is “inactive”. In addition, the molecule was called inactive in assay [3].
For `Oc1ccc(Cl)cc1`, the Potency result in [1], in assay [2], in assay [10], in assay [4], in assay [5] and in [6] was “inactive” in each case. Further, the call in [9] was inactive.
Turning to `Cc1cccc(N)c1`, the Potency result in assay [1], in assay [8], in assay [10], in [4], in assay [5] and in assay [6] was “inactive” each time. The call in [7] and in [3] was inactive.
For `COc1cc(-c2ccc(N)c(OC)c2)ccc1N`, the Potency result in assay [1], in assay [4], in assay [5] and in assay [6] was “inactive” throughout. In addition, in assay [3], the result was inactive. In addition, the Potency result in assay [8] is “inactive and 33.1 µM (active)”.
On to `CN(C)CCC#N`, for which the Potency entry in [1], in assay [8], in assay [10], in [4], in [5] and in assay [6] was “inactive” throughout. For the same molecule, the result in assay [7], in assay [3] and in assay [9] was inactive.
For the molecule `C[C@H]1C(=O)O[C@@H]2CCN3CC=C(COC(=O)[C@](C)(O)[C@]1(C)O)[C@H]23`, the Potency result in assay [1], in assay [2], in [8], in assay [10], in [4] and in assay [5] was “inactive” each time. In addition, in assay [6], the Potency result was “inactive”. Also, the call in assay [3] was inactive.
Consider `CSc1nnc(C(C)(C)C)c(=O)n1N`, for which the outcome in assay [9] was inactive. Further, the Potency entry in assay [10], in assay [4], in assay [5] and in [6] was “inactive” throughout.
In the case of `Nc1ncc([N+](=O)[O-])s1`, the Potency result in assay [1], in assay [2], in [8], in [10], in [4] and in assay [5] was “inactive” each time. In addition, in [6], the Potency entry is “inactive”. Besides, in assay [3], the molecule was classed as inactive.
In the case of `[N-]=[N+]=CC(=O)OC[C@H](N)C(=O)O`, the molecule was classed as inactive in [9]. Moreover, the Potency entry in assay [10], in assay [4] and in assay [5] was “inactive” throughout.
For the molecule `CCOC(=O)CC(SP(=O)(OC)OC)C(=O)OCC` (centres undefined), the Potency entry in [1], in [2], in assay [8], in assay [4], in assay [5] and in [6] was “inactive” throughout. For the same molecule, the molecule was called inactive in [3].
Turning to `C/C=C/c1ccc2c(c1)OCO2`, the Potency entry in [1], in [10], in assay [4], in [5] and in [6] was “inactive” each time. Besides, the molecule was classed as inactive in assay [3] and in [9].
